Source: the supplement of paper PMC6992640

system: WHIM30 (cells of a triple-negative basal-like breast cancer xenograft); experiment: cell viability of combination (% of vehicle); higher = less cytotoxic; details: 1 µM; 72 h; partner dose: 10 nM
Description: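 PDX cells were treated for 72 h with each drug at 1 µM plus carfilzomib (10 nM; 100 nM for WHIM2). Luciferase viability is expressed as percent of vehicle.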

Compound	cell viability of combination
COc1ccc2cc1Oc1ccc(cc1)CC1c3c(cc4c(c3Oc3cc5c(cc3OC)CCN(C)C5C2)OCO4)CCN1C (stereo not given) [Cepharanthine] + CC(C)C[C@H](NC(=O)[C@H](CCc1ccccc1)NC(=O)CN1CCOCC1)C(=O)N[C@@H](Cc1ccccc1)C(=O)N[C@@H](CC(C)C)C(=O)[C@@]1(C)CO1 [Carfilzomib]	9.41
COC(=O)C12CCC(C)(C)CC1C1C(=O)C=C3C4(C)C=C(C#N)C(=O)C(C)(C)C4CCC3(C)C1(C)CC2 (stereo not given) [Bardoxolone methyl] + CC(C)C[C@H](NC(=O)[C@H](CCc1ccccc1)NC(=O)CN1CCOCC1)C(=O)N[C@@H](Cc1ccccc1)C(=O)N[C@@H](CC(C)C)C(=O)[C@@]1(C)CO1 [Carfilzomib]	14.3
Cc1cccc(CN2CCN(C(c3ccccc3)c3ccc(Cl)cc3)CC2)c1.Cl.Cl (stereo not given) [Meclizine 2HCl] + CC(C)C[C@H](NC(=O)[C@H](CCc1ccccc1)NC(=O)CN1CCOCC1)C(=O)N[C@@H](Cc1ccccc1)C(=O)N[C@@H](CC(C)C)C(=O)[C@@]1(C)CO1 [Carfilzomib]	11.7
CC(O)C(=O)O.CC(O)C(=O)O.CN1CCN(c2ccc3c(c2)NC(=C2C(=O)N=c4cccc(F)c4=C2N)N3)CC1 [Dovitinib Dilactic acid] + CC(C)C[C@H](NC(=O)[C@H](CCc1ccccc1)NC(=O)CN1CCOCC1)C(=O)N[C@@H](Cc1ccccc1)C(=O)N[C@@H](CC(C)C)C(=O)[C@@]1(C)CO1 [Carfilzomib]	32.1
COC1=C(OC)C(=O)C(CCCCCCCCCCO)=C(C)C1=O [Idebenone] + CC(C)C[C@H](NC(=O)[C@H](CCc1ccccc1)NC(=O)CN1CCOCC1)C(=O)N[C@@H](Cc1ccccc1)C(=O)N[C@@H](CC(C)C)C(=O)[C@@]1(C)CO1 [Carfilzomib]	17.5
Cl.Fc1ccc(C2CCNCC2COc2ccc3c(c2)OCO3)cc1 (stereo not given) [Paroxetine HCl] + CC(C)C[C@H](NC(=O)[C@H](CCc1ccccc1)NC(=O)CN1CCOCC1)C(=O)N[C@@H](Cc1ccccc1)C(=O)N[C@@H](CC(C)C)C(=O)[C@@]1(C)CO1 [Carfilzomib]	12.9
Cc1nc(NC(=O)N2CCCC2C(N)=O)sc1-c1ccnc(C(C)(C)C(F)(F)F)c1 (stereo not given) + CC(C)C[C@H](NC(=O)[C@H](CCc1ccccc1)NC(=O)CN1CCOCC1)C(=O)N[C@@H](Cc1ccccc1)C(=O)N[C@@H](CC(C)C)C(=O)[C@@]1(C)CO1 [Carfilzomib]	20
C#Cc1cccc(Nc2ncnc3cc(OCCOC)c(OCCOC)cc23)c1.Cl [Erlotinib Hydrochloride] + CC(C)C[C@H](NC(=O)[C@H](CCc1ccccc1)NC(=O)CN1CCOCC1)C(=O)N[C@@H](Cc1ccccc1)C(=O)N[C@@H](CC(C)C)C(=O)[C@@]1(C)CO1 [Carfilzomib]	26.3
COCCn1c2c([n+](Cc3cnccn3)c1C)C(=O)c1ccccc1C2=O.[Br-] + CC(C)C[C@H](NC(=O)[C@H](CCc1ccccc1)NC(=O)CN1CCOCC1)C(=O)N[C@@H](Cc1ccccc1)C(=O)N[C@@H](CC(C)C)C(=O)[C@@]1(C)CO1 [Carfilzomib]	6.3
Cc1ccc(-n2[nH]c(C)c(NN=C3C=CC=C(c4cccc(C(=O)O)c4)C3=O)c2=O)cc1C [Eltrombopag] + CC(C)C[C@H](NC(=O)[C@H](CCc1ccccc1)NC(=O)CN1CCOCC1)C(=O)N[C@@H](Cc1ccccc1)C(=O)N[C@@H](CC(C)C)C(=O)[C@@]1(C)CO1 [Carfilzomib]	19.8
COc1cccc2c1C(=O)c1c(O)c3c(c(O)c1C2=O)CC(O)(C(=O)CO)CC3OC1CC(N)C(O)C(C)O1.Cl (stereo not given) [Epirubicin HCl] + CC(C)C[C@H](NC(=O)[C@H](CCc1ccccc1)NC(=O)CN1CCOCC1)C(=O)N[C@@H](Cc1ccccc1)C(=O)N[C@@H](CC(C)C)C(=O)[C@@]1(C)CO1 [Carfilzomib]	5.02
CCCSc1nc(NC2CC2c2ccc(F)c(F)c2)c2nnn(C3CC(OCCO)C(O)C3O)c2n1 (stereo not given) [Ticagrelor] + CC(C)C[C@H](NC(=O)[C@H](CCc1ccccc1)NC(=O)CN1CCOCC1)C(=O)N[C@@H](Cc1ccccc1)C(=O)N[C@@H](CC(C)C)C(=O)[C@@]1(C)CO1 [Carfilzomib]	14.4
Cl.Clc1ccccc1CN1CCc2sccc2C1 [Ticlopidine HCl] + CC(C)C[C@H](NC(=O)[C@H](CCc1ccccc1)NC(=O)CN1CCOCC1)C(=O)N[C@@H](Cc1ccccc1)C(=O)N[C@@H](CC(C)C)C(=O)[C@@]1(C)CO1 [Carfilzomib]	16
CC[C@@]1(O)C(=O)OCc2c1cc1n(c2=O)Cc2cc3c(CN(C)C)c(O)ccc3nc2-1 [Topotecan] + CC(C)C[C@H](NC(=O)[C@H](CCc1ccccc1)NC(=O)CN1CCOCC1)C(=O)N[C@@H](Cc1ccccc1)C(=O)N[C@@H](CC(C)C)C(=O)[C@@]1(C)CO1 [Carfilzomib]	7.16
CC(C)C[C@H](NC(=O)[C@H](Cc1ccccc1)NC(=O)c1cnccn1)B(O)O [Bortezomib] + CC(C)C[C@H](NC(=O)[C@H](CCc1ccccc1)NC(=O)CN1CCOCC1)C(=O)N[C@@H](Cc1ccccc1)C(=O)N[C@@H](CC(C)C)C(=O)[C@@]1(C)CO1 [Carfilzomib]	5.02
CC1=C(C(=O)OC(C)C)C(c2cccc([N+](=O)[O-])c2)C(C(=O)OC2CN(C(c3ccccc3)c3ccccc3)C2)=C(N)N1 (stereo not given) [Azelnidipine] + CC(C)C[C@H](NC(=O)[C@H](CCc1ccccc1)NC(=O)CN1CCOCC1)C(=O)N[C@@H](Cc1ccccc1)C(=O)N[C@@H](CC(C)C)C(=O)[C@@]1(C)CO1 [Carfilzomib]	14.5
CCCCCOc1ccc(-c2ccc(-c3ccc(C(=O)N[C@H]4C[C@@H](O)[C@@H](O)NC(=O)[C@@H]5[C@@H](O)[C@@H](C)CN5C(=O)[C@H]([C@@H](C)O)NC(=O)[C@H]([C@H](O)[C@@H](O)c5ccc(O)cc5)NC(=O)[C@@H]5C[C@@H](O)CN5C(=O)[C@H]([C@@H](C)O)NC4=O)cc3)cc2)cc1 [Anidulafungin] + CC(C)C[C@H](NC(=O)[C@H](CCc1ccccc1)NC(=O)CN1CCOCC1)C(=O)N[C@@H](Cc1ccccc1)C(=O)N[C@@H](CC(C)C)C(=O)[C@@]1(C)CO1 [Carfilzomib]	16.7
CCOC(=O)C1=C(COCCN)NC(C)=C(C(=O)OC)C1c1ccccc1Cl (stereo not given) [Amlodipine] + CC(C)C[C@H](NC(=O)[C@H](CCc1ccccc1)NC(=O)CN1CCOCC1)C(=O)N[C@@H](Cc1ccccc1)C(=O)N[C@@H](CC(C)C)C(=O)[C@@]1(C)CO1 [Carfilzomib]	15.8
CNC(=O)c1cc(Oc2ccc(NC(=O)Nc3ccc(Cl)c(C(F)(F)F)c3)c(F)c2)ccn1.Cl [Regorafenib hydrochloride] + CC(C)C[C@H](NC(=O)[C@H](CCc1ccccc1)NC(=O)CN1CCOCC1)C(=O)N[C@@H](Cc1ccccc1)C(=O)N[C@@H](CC(C)C)C(=O)[C@@]1(C)CO1 [Carfilzomib]	32.8
Cc1cn(-c2cc(NC(=O)c3ccc(C)c(Nc4nccc(-c5cccnc5)n4)c3)cc(C(F)(F)F)c2)cn1 [Nilotinib(AMN-107)] + CC(C)C[C@H](NC(=O)[C@H](CCc1ccccc1)NC(=O)CN1CCOCC1)C(=O)N[C@@H](Cc1ccccc1)C(=O)N[C@@H](CC(C)C)C(=O)[C@@]1(C)CO1 [Carfilzomib]	22.2
